In PubChem BioAssay (EPA / NIEHS):
Calls of active or inactive are those of the source. How the source made its calls: active means hit-call score of the fitted dose curve at least 0.9, where 1 is the maximum; inactive means score below 0.9.

Key:
Settings in all cases: mRNA level, 48 h; actives raise or lower the signal
[1] = read-out: ABC Transporter (ABCC2), ABCC2 (gene 1244); experiment: LTEA_HepaRG_ABCC2: Life Technologies and Expression Analysis (LTEA) Assay for ABC Transporter (ABCC2) using HepaRG (AID 2283464)
In short: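 qRT-PCR (TaqMan, Fluidigm array) read-out of ABCC2 mRNA, normalized to three housekeeping genes. Differentiated HepaRG cells were treated 48 h in serum-free induction medium with 8-point half-log series from 100 uM in 0.5% DMSO; curves fitted bidirectionally relative to DMSO.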

[2] = read-out: Broad substrate specificity ATP-binding cassette transporter ABCG2 (Homo sapiens) (UniProt Q9UNQ0); experiment: LTEA_HepaRG_ABCG2: Life Technologies and Expression Analysis (LTEA) Assay for ABC Transporter (ABCG2) using HepaRG (AID 2283465)
In short: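 Gene expression of ABCG2 in HepaRG liver cells is quantified by qRT-PCR following 48 h exposure across an eight-point series topping at 100 uM. Values come from bidirectional fitting relative to DMSO vehicle.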

[3] = read-out: ATP-citrate lyase (ACLY), ACLY (gene 47); experiment: LTEA_HepaRG_ACLY: Life Technologies and Expression Analysis (LTEA) Assay for ATP-citrate lyase (ACLY) using HepaRG (AID 2283466)
In short: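 ACLY expression changes in human HepaRG liver cells are quantified by qRT-PCR after 48 h exposure to test chemicals (maximum 100 uM, half-log steps). Values are fitted in both directions relative to 0.5% DMSO vehicle.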

[4] = read-out: Peroxisomal acyl-coenzyme A oxidase 1 (ACOX1) gene, ACOX1 (gene 51); experiment: LTEA_HepaRG_ACOX1: Life Technologies and Expression Analysis (LTEA) Assay for Peroxisomal acyl-coenzyme A oxidase 1 (ACOX1) gene using HepaRG (AID 2283467)
In short: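 Human HepaRG hepatic cultures, 48 h treatment with test chemicals up to 100 uM. ACOX1 expression read by qRT-PCR relative to 0.5% DMSO vehicle.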

[5] = read-out: Alkaline Phosphatase, Placental (ALPP) gene, ALPP (gene 250); experiment: LTEA_HepaRG_ALPP: Life Technologies and Expression Analysis (LTEA) Assay for Alkaline Phosphatase, Placental (ALPP) gene using HepaRG (AID 2283468)
In short: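 qRT-PCR readout of ALPP mRNA (Fluidigm TaqMan), normalized to ACTB/GAPDH/POLR2A, after 48 h chemical exposure of HepaRG cells; 8-point half-log series, top 100 uM, 0.5% DMSO vehicle. Bidirectional curve fit versus DMSO baseline.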

[6] = read-out: Bcl-2 (BAD) gene, BAD (gene 572); experiment: LTEA_HepaRG_BAD: Life Technologies and Expression Analysis (LTEA) Assay for Bcl-2 (BAD) gene using HepaRG (AID 2283469)
In short: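 Activity values reflect up- or down-regulation of BAD mRNA in human HepaRG hepatic cells treated 48 h in serum-free medium, with eight-point half-log dosing capped at 100 uM and 0.5% DMSO vehicle.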

[7] = read-out: Bcl-2 (BAX) gene, BAX (gene 581); experiment: LTEA_HepaRG_BAX: Life Technologies and Expression Analysis (LTEA) Assay for Bcl-2 (BAX) gene using HepaRG (AID 2283470)
In short: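 Gene expression measured by Fluidigm qRT-PCR with three housekeeping genes for normalisation. HepaRG cells, plated 48 h beforehand, treated 48 h at up to 100 uM (8-point, half-log) in 0.5% DMSO. Bidirectional fitting versus DMSO.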

[8] = read-out: adenosine kinase (ADK) gene, ADK (gene 132); experiment: LTEA_HepaRG_ADK: Life Technologies and Expression Analysis (LTEA) Assay for adenosine kinase (ADK) gene using HepaRG (AID 2283471)
In short: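 Read-out is ADK transcript level measured by qRT-PCR and normalised to three housekeeping genes. Cells are human HepaRG, dosed for 48 h at up to 100 uM in 0.5% DMSO. Gain or loss of signal is fitted against DMSO controls.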

[9] = read-out: Alpha-fetoprotein (AFP) gene, AFP (gene 174); experiment: LTEA_HepaRG_AFP: Life Technologies and Expression Analysis (LTEA) Assay for Alpha-fetoprotein (AFP) gene using HepaRG (AID 2283472)
In short: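 AFP transcript measured by TaqMan qRT-PCR with three housekeeping genes for normalization, after 48 h chemical treatment of HepaRG cells (top 100 uM, half-log steps, 0.5% DMSO). Gain or loss fitted against vehicle.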

[10] = read-out: BCL2L11 (gene 10018); experiment: LTEA_HepaRG_BCL2L11: Life Technologies and Expression Analysis (LTEA) Assay for Bcl-2 (BCL2L11) gene using HepaRG (AID 2283473)
In short: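 HepaRG, 48 h exposure, 8-pt half-log series from 100 uM in 0.5% DMSO, duplicates; qRT-PCR (Fluidigm TaqMan) for BCL2L11, housekeeping-normalized; bidirectional curve fit relative to DMSO baseline.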

[11] = read-out: Apolipoprotein A-V (APOA5) gene, APOA5 (gene 116519); experiment: LTEA_HepaRG_APOA5: Life Technologies and Expression Analysis (LTEA) Assay for Apolipoprotein A-V (APOA5) gene using HepaRG (AID 2283474)
In short: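 HepaRG, 48 h chemical exposure in serum-free induction medium, 8-pt half-log series (top 100 uM), 0.5% DMSO vehicle, duplicates. Readout: APOA5 mRNA by qRT-PCR, housekeeping-normalized; bidirectional fit vs DMSO baseline.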

[12] = read-out: Apoptosis regulator Bcl-2 (Homo sapiens) (UniProt P10415); experiment: LTEA_HepaRG_BCL2: Life Technologies and Expression Analysis (LTEA) Assay for Bcl-2 gene using HepaRG (AID 2283475)
In short: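 qRT-PCR of BCL2 transcript, normalized to three housekeeping genes (ACTB, GAPDH, POLR2A), after 48 h chemical exposure of HepaRG cells; concentrations top 100 uM with half-log dilutions, 0.5% DMSO vehicle, duplicates; changes up or down fitted relative to vehicle.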

[13] = read-out: Bcl-2 (BID) gene, BID (gene 637); experiment: LTEA_HepaRG_BID: Life Technologies and Expression Analysis (LTEA) Assay for Bcl-2 (BID) gene using HepaRG (AID 2283476)
In short: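 Duplicate 48 h treatments of HepaRG cells in serum-free induction medium spanned 100 uM downward in half-log steps, 0.5% DMSO. Transcript change quantified by qRT-PCR against three housekeeping genes, fitted up or down versus DMSO.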

[14] = read-out: Caspase-3 (Homo sapiens) (UniProt P42574); experiment: LTEA_HepaRG_CASP3: Life Technologies and Expression Analysis (LTEA) Assay for cysteine-aspartic acid protease (CASP3) using HepaRG (AID 2283477)
In short: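 HepaRG, 48 h exposure, 8 conc. (top 100 uM, half-log steps, duplicate), 0.5% DMSO vehicle; qRT-PCR of CASP3 transcript, housekeeping-normalised (ACTB/GAPDH/POLR2A); bidirectional curve fit vs DMSO baseline.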

[15] = read-out: Cytochrome P450 (CYP24A1), CYP24A1 (gene 1591); experiment: LTEA_HepaRG_CYP24A1: Life Technologies and Expression Analysis (LTEA) Assay for Cytochrome P450 (CYP24A1) using HepaRG (AID 2283478)
In short: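 qRT-PCR read-out: CYP24A1 transcript levels normalized to three housekeeping genes, bidirectional curve fits against 0.5% DMSO baseline. Human HepaRG cells treated 48 h with chemicals at eight concentrations from 100 uM in half-log steps.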

[16] = read-out: Cytochrome P450 (CYP1A2), CYP1A2 (gene 1544); experiment: LTEA_HepaRG_CYP1A2: Life Technologies and Expression Analysis (LTEA) Assay for Cytochrome P450 (CYP1A2) using HepaRG (AID 2283479)
In short: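 HepaRG, 48 h exposure, top 100 uM, half-log 8-pt, 0.5% DMSO vehicle, duplicates. Readout: TaqMan qRT-PCR of CYP1A2 mRNA, housekeeping-normalized (ACTB/GAPDH/POLR2A). Gain/loss fit relative to DMSO baseline.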

[17] = read-out: cysteine-aspartic acid protease (CASP8), CASP8 (gene 841); experiment: LTEA_HepaRG_CASP8: Life Technologies and Expression Analysis (LTEA) Assay for cysteine-aspartic acid protease (CASP8) using HepaRG (AID 2283480)
In short: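 Concentration-response in duplicate up to 100 uM (half-log steps, 0.5% DMSO) on differentiated HepaRG cultures for 48 h. Expression change of CASP8 mRNA is determined by TaqMan qRT-PCR with housekeeping-gene normalization.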

[18] = read-out: Cytochrome P450 (CYP2B6), CYP2B6 (gene 1555); experiment: LTEA_HepaRG_CYP2B6: Life Technologies and Expression Analysis (LTEA) Assay for Cytochrome P450 (CYP2B6) using HepaRG (AID 2283481)
In short: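 Read-out is CYP2B6 mRNA by TaqMan qRT-PCR, normalized to three housekeeping genes and fitted bidirectionally against 0.5% DMSO baseline. Human HepaRG cells received test chemicals for 48 h, top concentration 100 uM, half-log dilutions.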

[19] = read-out: Cytochrome P450 2C19 (Homo sapiens) (UniProt P33261); experiment: LTEA_HepaRG_CYP2C19: Life Technologies and Expression Analysis (LTEA) Assay for CYP2C19 using HepaRG (AID 2283482)
In short: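 HepaRG, 48 h chemical exposure, 8-pt half-log series from 100 uM in 0.5% DMSO, duplicates. Readout: CYP2C19 mRNA by TaqMan qRT-PCR, housekeeping-normalized. Bidirectional fit vs DMSO baseline; phenobarbital 1mM as induction control.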

[20] = read-out: CYP2C8 (gene 1558); experiment: LTEA_HepaRG_CYP2C8: Life Technologies and Expression Analysis (LTEA) Assay for CYP2C8 using HepaRG (AID 2283483)
In short: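 This is a transcriptional endpoint in HepaRG cultures: 48 h exposure, highest concentration 100 uM. CYP2C8 mRNA is quantified by TaqMan qRT-PCR.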

Measured: AC50

Chain of Cytochrome P450 2C19 (Homo sapiens) (P33261 whole entry, looked up): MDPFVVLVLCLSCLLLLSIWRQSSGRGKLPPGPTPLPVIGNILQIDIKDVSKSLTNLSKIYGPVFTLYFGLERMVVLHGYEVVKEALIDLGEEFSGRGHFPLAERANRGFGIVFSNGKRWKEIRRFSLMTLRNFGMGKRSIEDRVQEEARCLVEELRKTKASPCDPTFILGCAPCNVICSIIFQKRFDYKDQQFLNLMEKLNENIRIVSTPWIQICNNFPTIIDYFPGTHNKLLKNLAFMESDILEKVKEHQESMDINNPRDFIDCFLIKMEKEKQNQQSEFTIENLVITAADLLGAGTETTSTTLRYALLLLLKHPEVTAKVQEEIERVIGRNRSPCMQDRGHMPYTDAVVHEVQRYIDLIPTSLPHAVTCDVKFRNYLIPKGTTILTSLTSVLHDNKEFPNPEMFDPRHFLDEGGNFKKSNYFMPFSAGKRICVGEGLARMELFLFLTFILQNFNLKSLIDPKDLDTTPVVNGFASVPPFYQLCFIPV
Chain of Apoptosis regulator Bcl-2 (Homo sapiens) (P10415 whole entry, looked up): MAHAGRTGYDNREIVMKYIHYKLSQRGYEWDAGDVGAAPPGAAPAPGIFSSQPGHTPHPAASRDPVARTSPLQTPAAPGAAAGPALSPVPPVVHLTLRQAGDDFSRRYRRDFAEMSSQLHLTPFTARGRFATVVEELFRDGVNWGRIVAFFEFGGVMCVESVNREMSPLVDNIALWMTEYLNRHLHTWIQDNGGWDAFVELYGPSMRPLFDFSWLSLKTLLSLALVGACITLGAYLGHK
Chain of Broad substrate specificity ATP-binding cassette transporter ABCG2 (Homo sapiens) (Q9UNQ0 whole entry, looked up): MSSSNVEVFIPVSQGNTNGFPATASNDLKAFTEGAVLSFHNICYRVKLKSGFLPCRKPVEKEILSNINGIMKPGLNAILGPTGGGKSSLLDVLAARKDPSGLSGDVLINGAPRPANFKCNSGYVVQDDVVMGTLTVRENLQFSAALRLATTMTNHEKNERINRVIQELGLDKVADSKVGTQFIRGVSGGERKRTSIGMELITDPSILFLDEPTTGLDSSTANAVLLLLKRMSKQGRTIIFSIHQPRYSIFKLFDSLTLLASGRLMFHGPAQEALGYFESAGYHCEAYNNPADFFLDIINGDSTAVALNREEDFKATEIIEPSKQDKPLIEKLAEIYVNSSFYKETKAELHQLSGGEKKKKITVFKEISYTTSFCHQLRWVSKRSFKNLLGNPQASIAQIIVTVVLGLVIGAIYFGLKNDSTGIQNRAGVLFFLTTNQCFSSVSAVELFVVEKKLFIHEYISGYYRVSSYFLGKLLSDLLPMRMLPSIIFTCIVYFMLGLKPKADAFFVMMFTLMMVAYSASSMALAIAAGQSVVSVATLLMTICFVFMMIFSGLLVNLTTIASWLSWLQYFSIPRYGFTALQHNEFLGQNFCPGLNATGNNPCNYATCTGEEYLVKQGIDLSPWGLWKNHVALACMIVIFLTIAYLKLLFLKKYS
Chain of Caspase-3 (Homo sapiens) (P42574 whole entry, looked up): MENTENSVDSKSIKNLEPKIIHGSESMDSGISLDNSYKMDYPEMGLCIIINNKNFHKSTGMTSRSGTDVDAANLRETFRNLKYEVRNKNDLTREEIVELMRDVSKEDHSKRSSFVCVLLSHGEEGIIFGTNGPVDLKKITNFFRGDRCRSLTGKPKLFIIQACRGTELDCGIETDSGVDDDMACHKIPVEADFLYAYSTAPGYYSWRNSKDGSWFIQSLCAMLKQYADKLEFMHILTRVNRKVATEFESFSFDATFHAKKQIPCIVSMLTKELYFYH

CCC(C)=NO
active: [16] 49.8 µM
inactive: all other assays above
